For some of these results: Results with a measured potency or affinity are listed apart. Calls of active or inactive are those of the source.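 How the source made its calls, unless noted: active means compound raising the membrane signal above positive-control mean plus 3 SD in both repeats, and a primary screen hit; inactive means the rest.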
Key:
[1] = test system: TRPC4 beta (transient receptor potential cation channel C4), mouse; test: TRPC4 cation channel opening, retest – cell-based, Fluo4 calcium, HEK293 TRPC4beta/mu-opioid, duplicates, 10 µM, confirmation (AID 2426;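 active means fluorescence ratio normalized to control raised more than 50% in primary screen plus both repeat runs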); details: Fluo4 calcium fluorescence, at 10 µM; active compounds read high
[2] = test system: transient receptor potential cation channel C4 beta (TRPC4), mouse; test: TRPC4 cation channel opening, second retest – cell-based, second round, Fluo4, HEK293 TRPC4beta/mu-opioid, 1 µM, confirmation (AID 2461;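 active means primary screen active and over 50% activation in each of two duplicate runs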); details: Fluo4 calcium fluorescence, at 1 µM; active compounds read high
[3] = test system: TRPC4 (transient receptor potential cation channel C4 beta), mouse; test: potentiation of DAMGO EC20 TRPC4 response – cell-based, second round, Fluo-4, HEK293 TRPC4beta/mu-opioid, 1 µM, confirmation (AID 2554;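 active means primary screen hit whose fluorescence ratio, in both repeats, exceeds the weak agonist control mean by 3 SD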); details: DAMGO EC20, Fluo-4 calcium flux, at 1 µM; active compounds read high
[4] = test system: TRPC4 beta (transient receptor potential cation channel C4), mouse; test: potentiation of DAMGO EC20 TRPC4 response – cell-based, Fluo-4, HEK293 TRPC4beta/mu-opioid, confirmation (AID 2555;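 active means primary screen hit whose calcium fluorescence ratio, in both repeats, exceeds the weak agonist control mean by 3 SD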); details: DAMGO EC20, Fluo-4 calcium flux, at 10 µM; active compounds read high
[5] = molecular target: Short transient receptor potential channel 4 (Mus musculus) (UniProt Q9QUQ5); test: blockers of DAMGO-evoked TRPC4 calcium flux – cell-based, Fluo4, HEK293 TRPC4beta/mu-opioid, confirmation (AID 2636;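 active means calcium signal cut by more than 3 SD below the full-agonist control yet still positive, in both repeats and the earlier primary screen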); details: at 10 µM; active compounds read high
Chain of Short transient receptor potential channel 4 (Mus musculus) (Q9QUQ5 whole entry, looked up): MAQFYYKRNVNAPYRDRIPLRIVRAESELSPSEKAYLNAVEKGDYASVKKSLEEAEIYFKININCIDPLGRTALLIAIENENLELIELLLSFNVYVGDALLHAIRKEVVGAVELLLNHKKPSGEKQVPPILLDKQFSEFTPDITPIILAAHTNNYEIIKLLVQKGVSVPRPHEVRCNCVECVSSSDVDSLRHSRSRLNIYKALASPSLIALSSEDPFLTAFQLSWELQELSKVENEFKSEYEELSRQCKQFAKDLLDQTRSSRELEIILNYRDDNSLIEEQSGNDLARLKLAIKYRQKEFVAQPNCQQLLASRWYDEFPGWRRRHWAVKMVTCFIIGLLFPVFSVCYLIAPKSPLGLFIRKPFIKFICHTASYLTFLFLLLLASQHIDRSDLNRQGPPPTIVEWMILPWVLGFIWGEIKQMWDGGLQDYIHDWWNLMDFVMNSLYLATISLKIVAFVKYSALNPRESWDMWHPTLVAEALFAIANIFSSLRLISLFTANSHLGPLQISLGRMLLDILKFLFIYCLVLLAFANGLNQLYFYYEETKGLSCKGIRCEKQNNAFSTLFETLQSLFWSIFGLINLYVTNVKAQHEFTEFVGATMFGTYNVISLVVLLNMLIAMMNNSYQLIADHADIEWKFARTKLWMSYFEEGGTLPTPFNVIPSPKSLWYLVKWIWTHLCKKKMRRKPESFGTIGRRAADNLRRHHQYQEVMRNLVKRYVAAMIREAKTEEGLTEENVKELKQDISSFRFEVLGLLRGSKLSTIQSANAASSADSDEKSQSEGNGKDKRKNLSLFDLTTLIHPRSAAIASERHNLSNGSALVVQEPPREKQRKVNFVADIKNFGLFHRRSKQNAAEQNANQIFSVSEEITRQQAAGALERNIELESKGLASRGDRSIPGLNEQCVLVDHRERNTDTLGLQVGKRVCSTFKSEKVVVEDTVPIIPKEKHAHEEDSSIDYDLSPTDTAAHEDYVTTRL

[6] = molecular target: Short transient receptor potential channel 4 (Mus musculus) (UniProt Q9QUQ5); test: blockers of DAMGO-evoked TRPC4 calcium flux – cell-based, second round, Fluo4, HEK293 TRPC4beta/mu-opioid, 1 µM, confirmation (AID 2637;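 active means calcium signal ratio cut to more than 3 SD under the fully stimulated control mean yet still positive, in both repeats and the primary screen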); details: at 1 µM; active compounds read high
[7] = molecular target: Short transient receptor potential channel 4 (Mus musculus) (UniProt Q9QUQ5); test: calcium entry via TRPC4 opening agents – cell-based, HEK293 TRPC4/mu-opioid, Fluo-4 calcium, dose response (AID 434937;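 active means primary screen activator hit with a dose response curve and TRPC4 channel activation at any tested dose; inactive means no activation, no dose response, or not a primary hit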)
[8] = molecular target: Short transient receptor potential channel 6 (Mus musculus) (UniProt Q61143); test: TRPC6 blockade by TRPC4 inhibitor hits – cell-based, HEK293, membrane potential dye, duplicate, selectivity assay for TRPC4 inhibitor project, confirmation (AID 434948;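 active means active in primary screen and both duplicates, each dropping signal beyond three positive-control SD with fluorescence still positive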); details: HEK293 TRPC6, membrane potential dye fluorescence, at 10 µM, stimulated with maximal-effect acetylcholine; active compounds read high
Chain of Short transient receptor potential channel 6 (Mus musculus) (Q61143 whole entry, looked up): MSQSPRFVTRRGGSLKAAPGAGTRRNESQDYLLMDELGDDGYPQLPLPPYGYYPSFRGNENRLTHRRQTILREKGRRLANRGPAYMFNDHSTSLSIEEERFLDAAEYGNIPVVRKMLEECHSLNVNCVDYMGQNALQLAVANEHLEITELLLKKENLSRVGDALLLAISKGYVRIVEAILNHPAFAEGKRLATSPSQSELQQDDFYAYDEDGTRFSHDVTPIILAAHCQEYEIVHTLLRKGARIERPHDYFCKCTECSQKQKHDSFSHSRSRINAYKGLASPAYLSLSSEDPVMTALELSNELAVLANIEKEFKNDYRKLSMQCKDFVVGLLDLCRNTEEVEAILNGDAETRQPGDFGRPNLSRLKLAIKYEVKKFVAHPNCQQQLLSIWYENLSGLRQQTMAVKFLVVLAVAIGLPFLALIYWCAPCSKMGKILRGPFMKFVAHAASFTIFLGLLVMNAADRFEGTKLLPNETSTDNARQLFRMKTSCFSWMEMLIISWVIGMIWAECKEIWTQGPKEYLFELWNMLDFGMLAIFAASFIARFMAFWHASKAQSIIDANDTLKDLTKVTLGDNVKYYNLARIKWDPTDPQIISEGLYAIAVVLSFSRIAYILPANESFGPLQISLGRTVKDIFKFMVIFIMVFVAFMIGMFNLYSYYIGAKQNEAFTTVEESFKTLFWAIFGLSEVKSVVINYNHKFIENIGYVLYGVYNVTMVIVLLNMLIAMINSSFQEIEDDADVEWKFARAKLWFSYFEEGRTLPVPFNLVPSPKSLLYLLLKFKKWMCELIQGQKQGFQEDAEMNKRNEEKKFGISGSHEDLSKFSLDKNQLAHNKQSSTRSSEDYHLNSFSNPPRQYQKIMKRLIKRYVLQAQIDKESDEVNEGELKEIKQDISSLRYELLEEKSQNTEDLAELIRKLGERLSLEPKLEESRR

[9] = molecular target: Short transient receptor potential channel 6 (Mus musculus) (UniProt Q61143); test: TRPC6 opening by TRPC4 activator hits – cell-based, HEK293, membrane potential dye, duplicate, selectivity assay for TRPC4 activator project, confirmation (AID 434950;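 active means membrane potential signal rise above negative control mean plus 3 SD in both duplicates, also active in the earlier TRPC4 screen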); details: HEK293 TRPC6, membrane potential fluorescence, at 10 µM; activation: active compounds read high; outcome: activation
[10] = molecular target: Short transient receptor potential channel 6 (Mus musculus) (UniProt Q61143); test: positive modulators of mouse TRPC6 channel – HEK293 cells, membrane potential dye, duplicate, selectivity assay for TRPC4 potentiator project, confirmation (AID 434952); details: HEK293 TRPC6, membrane potential dye fluorescence, at 10 µM, maximal acetylcholine added after compound; active compounds read high
[11] = molecular target: Short transient receptor potential channel 4 (Mus musculus) (UniProt Q9QUQ5); test: calcium flux activators in TRPC4/5HT1a cells, counter-screen for TRPC4 activator project, cell-based, second counter screen, HEK293 TRPC4/5HT1a, Fluo-4 (AID 434977;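 active means calcium signal rise above buffer-control mean plus 5 SD in both duplicates, and also a hit in the primary screen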); details: Fluo-4 calcium flux, at 10 µM; active compounds read high
[12] = serotonin-gated TRPC4 signal block – cell-based, second counter screen, HEK293 TRPC4/5HT1a, Fluo-4, counter-screen for TRPC4 inhibitor project, confirmation (AID 434978;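 active means primary screen active whose calcium signal fell more than 3 SD beyond the full-serotonin control mean in both duplicate plates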;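 on outcome: serotonin given first at submaximal then at maximal dose after compound preincubation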); details: Fluo-4 calcium flux, at 10 µM, serotonin added to trigger calcium flux; active compounds read high
[13] = test system: TRPC4 (mouse), co-expressed with 5HT1a in HEK293; test: enhancement of serotonin-evoked TRPC4 response – cell-based, second counter screen, HEK293 TRPC4/5HT1a, Fluo-4, counter-screen for TRPC4 potentiator project, confirmation (AID 434979;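 active means signal rise over 3 SD above mean of control wells given weak agonist, in both repeats and first screen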); details: Fluo-4 calcium flux, at 10 µM, serotonin added at its EC20 dose; active compounds read high
[14] = nonspecific calcium rise without TRPC4 – cell-based, HEK293 mu-opioid receptor line, counter-screen for TRPC4 activator project, confirmation (AID 449723;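 active means hit in primary screen, with calcium signal over 5 SD above buffer well mean in both duplicates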;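 further: counter screen cells carry the mu-opioid receptor alone and lack TRPC4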); details: HEK293 mu-opioid cells, Fluo-4 calcium fluorescence, at 10 µM; active compounds read high
[15] = nonspecific potentiation of DAMGO calcium response – cell-based, HEK293 mu-opioid receptor line, counter-screen for TRPC4 allosteric potentiator project, confirmation (AID 449724;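 active means calcium signal rise more than 3 SD above the low-dose agonist control mean, in both duplicate plates and the primary screen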); details: HEK293 mu-opioid receptor cells, Fluo-4 calcium flux, at 10 µM, compound added before EC20 DAMGO stimulus; active compounds read high
[16] = molecular target: Short transient receptor potential channel 4 (Mus musculus) (UniProt Q9QUQ5); test: potentiation of DAMGO-evoked TRPC4 calcium signal – cell-based, HEK293 TRPC4/mu-opioid, Fluo-4 calcium, EC20 DAMGO, dose response (AID 434941;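 active means earlier screen potentiator hit that boosts the TRPC4 ion channel at some dose, with a dose response; inactive means no potentiation, no dose response, or not a prior hit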;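 further: calcium entry triggered by an EC20 dose of DAMGO at the co-expressed mu-opioid receptor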)
[17] = nonspecific flux increase, KCNQ1-free cells – parental CHO cells, counter-screen for KCNQ1 potentiator project (AID 493006;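 active means duplicate-averaged activation above buffer control mean plus 5 SD of those controls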;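 on activation: fluorescence ratio of max minus min over baseline after K+ and Tl+ depolarization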); details: parental CHO-K1 cells, FluxOR thallium flux, at 10 µM; active compounds read high
[18] = molecular target: Potassium voltage-gated channel subfamily KQT member 1 (Homo sapiens) (UniProt P51787); test: enhancement of KCNQ1 channel thallium flux – FluxOR thallium flux, CHO cells, duplicates, confirmation (AID 493007;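 active means potentiation averaged over duplicate wells exceeding buffer-only control mean by more than 3 SD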;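 on outcome: cells depolarized by a potassium plus thallium sulfate stimulus after compound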;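 on potentiation: 0% = buffer-only wells and 100% = R-L3 activator control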); details: KCNQ1 cell line, FluxOR thallium flux fluorescence, at 10 µM; active compounds read high, % of reference activator effect, buffer zero
Chain of Potassium voltage-gated channel subfamily KQT member 1 (Homo sapiens) (P51787 whole entry, looked up): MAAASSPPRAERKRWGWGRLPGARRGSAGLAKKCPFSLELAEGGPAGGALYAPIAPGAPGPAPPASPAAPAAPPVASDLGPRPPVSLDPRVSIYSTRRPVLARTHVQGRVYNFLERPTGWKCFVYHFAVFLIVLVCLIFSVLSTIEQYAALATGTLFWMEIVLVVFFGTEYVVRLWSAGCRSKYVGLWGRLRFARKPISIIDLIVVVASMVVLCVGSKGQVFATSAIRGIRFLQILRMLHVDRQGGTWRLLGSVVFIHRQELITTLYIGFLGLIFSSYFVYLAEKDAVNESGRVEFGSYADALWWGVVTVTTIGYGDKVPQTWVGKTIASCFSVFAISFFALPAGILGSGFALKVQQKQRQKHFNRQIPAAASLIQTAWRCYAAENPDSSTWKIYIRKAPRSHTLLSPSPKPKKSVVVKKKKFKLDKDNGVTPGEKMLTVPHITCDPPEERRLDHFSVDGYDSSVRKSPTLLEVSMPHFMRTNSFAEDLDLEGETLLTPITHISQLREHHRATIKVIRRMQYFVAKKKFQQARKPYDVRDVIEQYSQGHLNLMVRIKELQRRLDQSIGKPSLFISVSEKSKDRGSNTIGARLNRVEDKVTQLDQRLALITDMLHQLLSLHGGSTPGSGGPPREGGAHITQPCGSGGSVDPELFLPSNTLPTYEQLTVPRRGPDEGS

[19] = molecular target: Potassium voltage-gated channel subfamily KQT member 2 (Rattus norvegicus) (UniProt O88943); test: KCNQ2 thallium flux enhancement – KCNQ2-CHO-K1 cells, selectivity assay for KCNQ1 potentiator project (AID 493009;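 active means mean duplicate potentiation above the buffer control mean plus 5 SD of buffer wells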;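 further: assay conditions were tuned for KCNQ1 rather than KCNQ2 modulators; signal is max minus min fluorescence divided by baseline after thallium stimulus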); details: FluxOR thallium flux fluorescence, at 10 µM; active compounds read high, scaled: buffer 0, activator control 100
Chain of Potassium voltage-gated channel subfamily KQT member 2 (Rattus norvegicus) (O88943 whole entry, looked up): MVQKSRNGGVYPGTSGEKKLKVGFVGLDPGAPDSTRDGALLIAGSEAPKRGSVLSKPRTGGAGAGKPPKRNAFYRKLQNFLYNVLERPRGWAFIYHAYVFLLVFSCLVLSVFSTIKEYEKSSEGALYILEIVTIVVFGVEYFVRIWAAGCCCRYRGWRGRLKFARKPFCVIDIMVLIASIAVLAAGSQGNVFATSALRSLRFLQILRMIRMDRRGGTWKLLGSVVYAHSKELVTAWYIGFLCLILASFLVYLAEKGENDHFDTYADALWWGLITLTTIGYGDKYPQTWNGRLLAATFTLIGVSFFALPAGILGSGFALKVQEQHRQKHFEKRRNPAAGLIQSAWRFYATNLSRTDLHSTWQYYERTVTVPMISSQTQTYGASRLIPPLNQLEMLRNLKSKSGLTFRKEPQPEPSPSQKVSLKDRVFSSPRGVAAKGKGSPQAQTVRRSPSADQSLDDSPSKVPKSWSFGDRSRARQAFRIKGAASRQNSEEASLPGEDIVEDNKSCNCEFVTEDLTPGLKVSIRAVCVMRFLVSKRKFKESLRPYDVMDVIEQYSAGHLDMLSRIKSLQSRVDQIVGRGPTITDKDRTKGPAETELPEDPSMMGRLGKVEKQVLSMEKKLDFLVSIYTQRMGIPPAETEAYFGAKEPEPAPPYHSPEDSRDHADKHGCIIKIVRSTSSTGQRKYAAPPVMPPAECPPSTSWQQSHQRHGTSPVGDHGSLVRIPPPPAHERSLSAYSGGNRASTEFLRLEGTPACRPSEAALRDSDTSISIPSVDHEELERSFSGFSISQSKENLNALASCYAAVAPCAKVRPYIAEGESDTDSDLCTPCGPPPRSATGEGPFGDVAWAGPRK

[20] = molecular target: Potassium voltage-gated channel subfamily KQT member 1 (Homo sapiens) (UniProt P51787); test: KCNQ1 activators by electrophysiology – IonWorks patch clamp, KCNQ1-CHO cells, orthogonal assay for KCNQ1 potentiator project, confirmation (AID 493184;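 active means current rise at least 3 SD above the untreated control mean in each of two repeat wells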); details: automated patch clamp current, at 10 µM; active compounds read high

N#CC1=C(N)C(C#N)(C#N)C(c2cccnc2)C2CC(c3ccccc3)CC=C12 (stereo not given)
active: potentiation [4] 77% | potentiation [13] 9.65%
inactive: outcome [1] | outcome [2] | outcome [3] | outcome [5] | outcome [6] | outcome [7] | outcome [8] | outcome [9] | outcome [10] | outcome [11] | outcome [12] | outcome [14] | outcome [15]

S=c1[nH]nc(-c2cc3c(s2)-c2ccccc2CC3)o1
inactive: outcome [1] | outcome [2] | outcome [3] | outcome [4] | outcome [6] | outcome [7] | outcome [16] | outcome [8] | outcome [9] | outcome [10] | outcome [11] | outcome [13] | outcome [14] | outcome [15] | outcome [20]
active: inhibition [5] 97% | inhibition [12] 32.1% | activation [17] 810% | potentiation [18] 241% | potentiation [19] 809%

O=C(O)CCNc1nc(-c2ccccc2)c2cc(Br)ccc2n1
inactive: outcome [1] | outcome [2] | outcome [4] | outcome [5] | outcome [6] | outcome [7] | outcome [8] | outcome [9] | outcome [10] | outcome [11] | outcome [12] | outcome [14] | outcome [15]
active: potentiation [3] 11% | potentiation [13] 24.1%

c1ccc(-c2nc(NCc3ccco3)c3ccccc3n2)cc1
active: inhibition [5] 87% | inhibition [12] 32.3%
inactive: outcome [1] | outcome [2] | outcome [3] | outcome [4] | outcome [6] | outcome [7] | outcome [16] | outcome [8] | outcome [9] | outcome [10] | outcome [11] | outcome [13] | outcome [14] | outcome [15] | outcome [17] | outcome [18] | outcome [19] | outcome [20]

Reference: PubChem BioAssay
